Assay outcomes deposited in PubChem BioAssay by National Center for Advancing Translational Sciences (NCATS).
D1 potentiator = enhances dopamine response at the human D1 receptor. hit rate 0.036% among 360,000. potentiation, % at 10 µM. AID 504651. HEK293 TREx D1 cells, calcium flux, dopamine EC20 potentiation. P21728; in the data active means potentiation above about 30%; further: 0% is about no effect
Target sequence (P21728 whole entry, looked up): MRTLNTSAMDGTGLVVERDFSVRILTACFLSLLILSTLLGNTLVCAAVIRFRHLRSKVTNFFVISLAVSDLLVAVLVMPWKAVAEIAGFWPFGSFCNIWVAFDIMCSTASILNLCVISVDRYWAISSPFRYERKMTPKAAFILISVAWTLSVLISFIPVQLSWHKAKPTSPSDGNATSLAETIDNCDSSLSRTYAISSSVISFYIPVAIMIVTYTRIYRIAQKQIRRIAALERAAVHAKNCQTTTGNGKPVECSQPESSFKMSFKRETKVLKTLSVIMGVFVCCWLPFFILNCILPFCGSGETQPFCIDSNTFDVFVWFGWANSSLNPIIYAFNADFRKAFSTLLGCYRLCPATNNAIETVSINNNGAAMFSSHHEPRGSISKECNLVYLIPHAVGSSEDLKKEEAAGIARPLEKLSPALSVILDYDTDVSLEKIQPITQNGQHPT
D1 antagonist = human D1 dopamine receptor antagonism; HEK293 TREx D1 cells, calcium flux, dopamine EC80; hits give low values; AID 504652; activity change, negative = inhibition, % at 10 µM; P21728; hit rate 3.2% among 360,000; in the data active means activity change below about -30%; further: on the % scale 0 is the no-effect control and ±100 the full control effect
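Tetracycline-induced HEK293 Trex D1 cells, force-coupled to calcium, dye-loaded; compounds added and read 180 s, then EC80 dopamine added and calcium flux tracked kinetically another 180 s.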
DRD3 agonist = D3 dopamine receptor (human) agonism; P35462; D3R DiscoveRx beta-arrestin cells, luminescence, 90 min; max activation, %; hit rate 0.58% among 410,000; in the data active means max activation above about 30%; further: 0% is about no effect
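Agonist mode: compounds and dopamine controls were applied to plated cells for 90 min at 37 degrees C after an overnight attachment at 1500 cells/well. Luminescent read-out followed 30 - 60 minutes at room temperature with DiscoveRx detection reagent.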
D3 antag = blocks the human D3 dopamine receptor; hit rate 2.5% among 360,000; D3R cells, DiscoveRx beta-arrestin luminescence, antagonist mode; hits give low values; max response, negative = inhibition, %; in the data active means max response below about -50%; inconclusive means no clear call, values can overlap the other calls; further: on the % scale 0 is the no-effect control and ±100 the full control effect
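Cells expressing the human receptor were seeded at 1500 cells/well, incubated overnight at 37 degrees C in 5% CO2, then exposed to library compounds with dopamine controls for 90 minutes at 37 degrees C before luminescent detection.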
D1 agonist = agonists of human D1 dopamine receptor; P21728; HEK293 T-REx D1 cells, calcium flux, agonist mode; activation, % at 2 µM; hit rate 1% among 360,000; AID 504660; in the data active means activation above about 30%; further: 0% is about no effect
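Tetracycline-induced HEK293 TREx D1 cells, force-coupled to calcium signalling, were dye-loaded with a no-wash calcium kit. Compound was pin-added after a 10 s baseline. Fluorescence was read kinetically at 1 cycle/s for 180 s, with calcium rises flagged as agonism.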
The depositor's hits bear a star; ? = inconclusive; . = no result shown; ! = not active in a repeat. A selection: hits, their analogues and other compounds. The true share with any hit is near 6%.

SMILES	D1 potentiator	D1 antagonist	DRD3 agonist	D3 antag	D1 agonist
Cc1ccc(CSC(Nc2ccc(F)cc2)=C(C#N)C#N)cc1	-11.7	-35.7*	-1.3	?	25.5
O=C(Nc1cc(Cl)ccn1)C1CCN(S(=O)(=O)c2cccs2)CC1	-15.2	-30.6*	-1.6	-5.9	5.4
Cc1nn(S(=O)(=O)c2cccs2)c(C)c1Sc1ccc([N+](=O)[O-])cc1	5.1	-5.0	2.6	8.7	0.4
CN1CCN(c2nc(-c3ccccc3)nc(-c3ccccc3)c2C#N)CC1	-0.8	23.7	-2.9	-29.0	2.1
Cc1noc(C)c1C(=O)Nc1cccc2ncccc12	1.6	-0.9	-0.8	-4.1	1.3
Cc1ccc(C2NC(=O)NC3=C2CCc2ccccc23)cc1 (stereo not drawn)	-2.2	-60.2*	0.6	-86.3*	-0.1
O=C(OCCOc1cccc(Cl)c1)c1ccc(F)c(S(=O)(=O)N2CCOCC2)c1	-5.8	12.2	0.9	-12.4	14.7
CCc1ccc(NC(=O)Cn2c(=O)c3cccn3c3ccccc32)cc1	-1.8	1.3	-1.0	-17.7	4.9
C[C@@H]1CN([C@H](C)CO)S(=O)(=O)c2ccc(Br)cc2O[C@H]1CN(C)C(=O)C1CCCCC1	.	.	3.9	-73.9*	.
O=C1NC(c2ccc3ccccc3c2)Nc2ccccc21 (stereo not drawn)	.	.	-5.0	-22.2	.
CCCN1C(=O)S/C(=C\c2ccc(N3CCOCC3)o2)C1=O	9.5	13.7	-20.0	-10.7	34.1*
Cc1ccc(C)c(S(=O)(=O)c2cn(C)c3cc(N4CCCCC4C)c(F)cc3c2=O)c1 (stereo not drawn)	1.8	11.0	-20.1	.	3.5
COc1cc(C(=O)Nc2ccc(C(=O)NCC3CCCO3)cc2)cc(OC)c1OC (stereo not drawn)	-0.8	-3.6	1.0	39.4	2.1
N#C/C(=C\c1c(Oc2ccc(F)cc2)nc2ccccn2c1=O)c1nc2ccccc2s1	-3.1	4.4	8.0	.	1.3
CCCc1nc2sc3ccccc3c(=O)c2c(=O)n1Cc1ccc(OC)cc1	1.4	-20.3	17.9	15.5	7.6
COC(=O)c1ccc(Sc2ccccn2)c([N+](=O)[O-])c1	-8.6	-34.3*	-2.9	-3.4	1.3
COc1ccc(C(=O)c2sc(Nc3cccc(OC)c3)c(C(=O)Nc3cccc(C)c3C)c2N)cc1	6.7	-50.6*	-5.7	-17.6	71.3*
CC(C)c1ccc(S(=O)(=O)/N=C2/C=C(Sc3ncn[nH]3)C(=O)c3ccccc32)cc1	8.4	-5.0	-6.1	-75.2*	0.5
Fc1ccc(CNC2CCN(Cc3ccccc3)CC2)cc1	-3.0	-5.6	-11.0	-14.8	10.5
CCCOC(=O)C1[C@H]2C(=O)N(C(C)c3ccc(OC)cc3)C[C@]23C=C[C@H]1O3 (stereo partly drawn)	-0.9	4.0	4.0	16.7	0.7
COc1ccccc1N1CCN(CC(O)COc2ccc(S(=O)(=O)N3CCOCC3)cc2)CC1 (stereo not drawn)	-6.3	-21.2	-30.9	-80.8*	9.5
Cc1cc(=O)n2[nH]c(SCc3ccccc3)nc2n1	-0.6	3.8	4.2	30.5	-0.1
CCOc1ccc(/C=N/NC(=O)c2ccccc2Cl)cc1CN1CC2CC(C1)c1cccc(=O)n1C2 (stereo not drawn)	-0.9	.	-94.1	-85.1*	-2.2
O=C(O)CN(CCO)CCN(CC(=O)O)CC(=O)O	-2.7	-1.4	.	.	2.8
CCCOc1ccccc1C(=O)N1CCCCC1CCN1CCCCC1 (stereo not drawn)	1.1	6.0	48.7*	.	4.1
SMILES	D1 potentiator	D1 antagonist	DRD3 agonist	D3 antag	D1 agonist
CN(C)c1ccc(O)c2c1C[C@H]1C[C@H]3[C@H](N(C)C)C(=O)C(C(N)=O)=C(O)[C@@]3(O)C(=O)C1=C2O	.	.	73.3*!	.	.
Cc1ccc2nc(-c3cccc(Br)c3)c(Cc3ccccc3)n2c1	.	.	-9.9	0.0	.
COC(=O)c1ccccc1NC(=O)Cc1noc2ccc(C)cc12	-3.9	-21.5	3.4	.	-0.9
Cc1ccc(CN(Cc2ccco2)S(=O)(=O)c2ccc(S(=O)(=O)NCC3CCCO3)cc2)cc1 (stereo not drawn)	-3.5	-35.6*	2.8	18.8	23.4
CCCCC(=O)N1CCN(c2nc(-c3ccc(F)cc3)cs2)CC1	-3.7	-30.5*	0.3	-12.4	2.5
O=C(Oc1coc(CSc2ncccn2)cc1=O)c1cccc([N+](=O)[O-])c1	-4.5	18.6	12.6	19.7	6.2
CN=c1scc(-c2ccccc2F)n1/N=C/c1ccc[nH]1	-1.6	7.4	-8.1	-23.8	0.7
CSCC[C@H](N)C(=O)N1CCC(C(=O)N[C@@H](C)C(=O)NCc2ccc(F)cc2)CC1	-2.0	-3.2	31.3*	4.7	0.1
Cc1ccc(CSc2nc(=O)c3c(C)cc(C)nc3n2C2CC2)cc1	0.7	1.4	-18.3	.	0.7
COc1ccc(C(CCNCc2ccc(N(C)C)cc2)c2ccccc2OC)cc1 (stereo not drawn)	-9.6	11.4	-30.0	-54.6*	5.6
Cc1ccc(S(=O)(=O)N2CCOCC2)cc1NC(=O)CSc1nnnn1C1CC1	.	.	3.8	13.3	.
NS(=O)(=O)c1ccc(Sc2ccccn2)c([N+](=O)[O-])c1	-3.9	-32.5*	-4.4	-6.1	2.4
O=C(O)CCc1nn2cc(-c3ccccc3)nc2[nH]c1=O	-5.2	-79.1*	5.5	0.0	0.8
COC(=O)NC(=S)Nc1ccc(Oc2ccc(Cl)cc2)c(Cl)c1	-5.2	-35.4*	-57.2	?	6.1
C/C(=N\NC(=O)c1ccc(F)cc1)c1ccccn1	-0.4	-21.2	-17.3	-113.2*	8.0
Cn1cccc1/C=C1\Cc2ccccc2C1=O	1.1	7.0	4.1	26.0	4.2
c1ccc(CNc2ncnc3c2cnn3Cc2ccccc2)cc1	-9.0	-15.3	-4.1	6.8	51.8*
CCCCCCCCC1=NCCc2c1[nH]c1ccccc21	-10.9	-13.5	-7.3	-16.5	38.2*
COc1cc(CN2CCC(C(=O)NC(c3ccc(F)cc3)c3ccc4ccccc4n3)CC2)cc(OC)c1 (stereo not drawn)	.	.	-24.3	-67.7*	.
CCC(=O)O[C@@H]1CC(=O)O[C@H](C)C/C=C/C=C/[C@H](O)[C@H](C)C[C@H](CC=O)[C@H](O[C@@H]2O[C@H](C)[C@@H](O[C@H]3C[C@@](C)(O)[C@@H](OC(=O)CC)[C@H](C)O3)[C@H](N(C)C)[C@H]2O)[C@H]1OC	.	.	7.4	.	.
Oc1c(C(c2cccs2)N2CCN(c3ccccc3)CC2)ccc2cccnc12 (stereo not drawn)	-5.2	-10.4	.	.	1.4
CCO[C@@H]1OC(C(=O)O)=C[C@H](C2CC2)[C@H]1CCCO	0.1	15.2	-18.1	-11.6	-4.8
Cc1cccc(C(=O)N2CCN(c3ccc([N+](=O)[O-])c(NCc4ccco4)c3)CC2)c1	-9.8	-66.6*	-0.2	-7.5	3.2
Cc1ccc(C(=O)c2c3ccccc3[n+]([O-])n2CCC(N)=O)cc1	-3.8	9.3	4.1	25.5	-0.7
CN(C)CCNS(=O)(=O)c1ccc(N2CCN(c3ccc(F)cc3)CC2)c([N+](=O)[O-])c1	-8.0	-49.4*	1.9	-15.5	59.0*
O=C1CN(C(=S)Nc2ccccc2Cl)CCN1	-8.0	6.2	45.0*	4.7	0.0
